High-throughput results as filed in PubChem.
TSHR ag: agonists of human thyroid stimulating hormone receptor | P16473 | HEK293-CNG-TSHR cells (CNG channel as cAMP sensor), membrane potential dye, cAMP | Potency, µM (top dose mostly 57.1 µM), inactives show at the highest dose activation, hits mostly activators | actives 0.48% (n = 73,000); active means well fitted activation curve with a large enough effect in the main read-out, with a control signal flat, not every such curve was filed as active; inconclusive means small, poorly fitted or top-dose-only effect, or a change in a side signal; inactive means no such curve, though single readings can be large or run the other way; % of control where 0% means no effect;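 further: the control signal comes from parental cells without the receptor; potency means the concentration at half of the fitted maximal effect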
Target sequence (P16473 whole entry, looked up): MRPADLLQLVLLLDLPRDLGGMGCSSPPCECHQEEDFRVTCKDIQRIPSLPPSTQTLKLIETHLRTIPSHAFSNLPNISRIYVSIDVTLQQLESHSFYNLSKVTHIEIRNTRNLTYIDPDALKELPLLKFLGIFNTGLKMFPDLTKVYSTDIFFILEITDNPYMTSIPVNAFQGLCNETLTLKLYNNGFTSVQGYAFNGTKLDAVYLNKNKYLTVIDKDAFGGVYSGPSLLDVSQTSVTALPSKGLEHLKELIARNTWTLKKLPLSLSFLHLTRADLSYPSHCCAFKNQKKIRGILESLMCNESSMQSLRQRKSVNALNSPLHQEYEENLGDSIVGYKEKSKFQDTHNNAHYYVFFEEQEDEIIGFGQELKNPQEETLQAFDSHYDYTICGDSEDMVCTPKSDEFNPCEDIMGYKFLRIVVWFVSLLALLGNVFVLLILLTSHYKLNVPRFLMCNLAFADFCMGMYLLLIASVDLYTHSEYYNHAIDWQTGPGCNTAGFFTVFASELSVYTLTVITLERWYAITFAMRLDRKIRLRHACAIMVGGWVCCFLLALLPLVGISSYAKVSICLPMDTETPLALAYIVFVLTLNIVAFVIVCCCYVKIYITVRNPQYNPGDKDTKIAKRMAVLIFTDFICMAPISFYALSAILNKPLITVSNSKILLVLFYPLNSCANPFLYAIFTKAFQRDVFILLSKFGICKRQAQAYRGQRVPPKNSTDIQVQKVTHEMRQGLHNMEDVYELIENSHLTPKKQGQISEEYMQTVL
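cAMP rise detected as CNG-channel membrane depolarization by fluorescent dye (emission 590 nm), 30 min after compound, following 60 min dye loading containing 100 uM RO 20-1724 at room temperature. Cells: TSHR/CNG HEK 293, with parental CNG HEK 293 as control.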
PK Bst: alters activity of Bacillus stearothermophilus pyruvate kinase | actives 1.2% (n = 51,000) | AID 361 | purified pyruvate kinase, luminescence ATP production; ribose 5-phosphate activator present at AC10 | Potency, µM; in the data active means potency below about 11 µM; inconclusive means mostly about 12 µM to 25 µM;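 the screen sought inhibitors and activators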;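 further: potency means the concentration at half of the fitted maximal effect; scaled between full activation by ribose 5 phosphate and full inhibition by luteolin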
USP2a inhib: blocks human ubiquitin-specific protease USP2a; O75604; USP2a enzymatic assay, qHTS inhibition; actives 0.1% (n = 60,000); AID 927; Potency, µM (series often up to 38.3 µM), for inactives: top-dose activity change, negative = inhibition, usual class: inhibitors; further: potency means the concentration at half of the fitted maximal effect; nearly all actives have a fitted effect of over 60% in size
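20 nM USP2 core + cpd, 30 min RT; add 20 nM Ub-PLA2/20 uM NBD C6-HPC; read Ex460/Em535 at 0 h and 2.5 h. Normalized to NEM; qHTS curve fit/classification.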
Ub-GFP proteasome: inhibits proteasome, raising ubiquitin-GFP reporter fluorescence; Potency, µM (series often up to 45.9 µM), for the others: top-dose activation (GFP accumulation), usual class: activators; 67,000 tested, under 10 active; AID 526; Ubiquitin-GFP reporter cells, proteasome inhibition, GFP fluorescence; response scale: untreated = 0%, 10 µM MG-132 = 100%; active means well fitted activation curve with a large enough effect, not every such curve was filed as active; inconclusive means small, poorly fitted or top-dose-only effect, or another doubt; inactive means no such curve, though single readings can be large or run the other way; further: potency means the concentration at half of the fitted maximal effect
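U2OS cells expressing ubiquitin(G76V)-GFP, seeded overnight in 0.5% FBS medium, then treated 4 hr at 37 C across 46 uM to 2.9 nM. GFP-positive cells counted by laser cytometry (488 ex/515 em); %activity scaled between basal and 10 uM MG-132.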
GBA mod: alters purified human glucocerebrosidase activity; P04062; purified enzyme, resorufin glucoside fluorescence (screen aimed at inhibitors), 20 min; Potency, µM; actives 1.1% (n = 48,000); AID 360; in the data active means potency below about 15 µM; inconclusive means mostly about 16 µM to 33 µM;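 further: potency means the concentration at half of the fitted maximal effect; the screen sought inhibitors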
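Normal human glucocerebrosidase (0.2 nM final) was assayed with resorufin β-D-glucopyranoside (30 uM final) in 50mM citric acid/KH2PO4, 10mM sodium taurocholate, 0.01% tween-20, pH 5.9. Compounds were titrated; fluorescence (Ex 548, Em 600) read after 20 min at RT.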
HEK293 cAMP cs: parental HEK293 cAMP activation (counter-screen). AID 938. Potency, µM (titrated, usually from 57.1 µM), for inactives: at the highest dose activation, most hits filed as activators. actives 2.5% (n = 73,000). parental HEK293 CNG cAMP sensor, membrane potential fluorescence; further: potency means the concentration at half of the fitted maximal effect; % of control where 0% means no effect; nearly all actives have a fitted effect of over 55% in size
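Parental HEK 293 cells stably expressing a modified CNG channel (no TSHR) report cAMP rise as membrane depolarization. Membrane potential dye with 100 uM RO 20-1724 was loaded for 60 min at room temperature, then compound added for 30 min; fluorescence read at 590 nm.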
HEK293 cAMP cnt: raises cAMP in parental HEK293 cells lacking TSH receptor. shares compounds with TSHR ag. parental HEK293 CNG biosensor, cAMP membrane potential fluorescence. activity change, negative = inhibition, % at 32.9 µM. 150 tested, under 10 active. AID 953
* marks the source's active call; other numbers are inactive results; i = inactive; ? = inconclusive; . = not tested or not shown; [ ] = dose if it differs, or a comment. The list is not random: actives were taken first. Their share in the collection is about 4.1%. Unless noted, the call rests on the fitted dose curve; in most records, active means well fitted curve in the direction sought with a large enough effect; inconclusive means small, poorly fitted or top-dose-only effect, or another doubt; inactive means no such curve, though single readings can be large; an effect the other way counts as inactive or inconclusive.

SMILES	TSHR ag	PK Bst	USP2a inhib	Ub-GFP proteasome	GBA mod	HEK293 cAMP cs	HEK293 cAMP cnt
CC(C)c1nnc(NC(=O)CCC(=O)NCc2ccc3c(c2)OCO3)s1	3.2%	>57	0.9%	3.3%	.	-5.6%	15.0[25.6 µM]
Cc1cc(=O)[nH]c(SCCOc2ccc3c(c2)CCC3)n1	.	>57	6.5%	5.7%	>76.9	11.5%	24.6
COc1ccc(CNc2nc(SC)n[nH]2)cc1OC	3.5%	>57	-5.3%	0.0%	>76.9	6.9%	3.9[25.6 µM]
O=C(NCc1ccco1)c1cc(-c2ccccc2)c(N2CCOCC2)s1	-7.0%	>57	28.8%	4.7%	>76.9	-0.5%	-61.5[25.6 µM]
O=C(c1ccncc1)N1CCC2(CCCN(c3ccc(-c4ccccc4)cc3)C2)CC1	18.4%	.	123.8%	-3.5%	.	-2.2%	.
CCCc1cc(=O)oc2cc3occ(C)c3cc12	?	.	11.9%	-9.2%	.	?	.
CC(C)(C)N1C(=O)[C@H]2[C@H]3[C@H](O)[C@H](O)C/C(=N/OC[C@@H](O)COCc4ccco4)[C@@H]3CC[C@@H]2C1=O	-0.2%[11.4 µM]	.	.	.	.	8.6%[11.4 µM]	.
CCC(=O)Nc1cccc(NC(=O)c2cc3ccccc3o2)c1	13.9%	.	17.4%	-2.6%	.	8.0%	.
Cc1occc1-c1nnc(SCC(=O)NCc2ccco2)n1CC(C)C	20µM*	>57	14.9%	-2.9%	.	12.2%	-9.6
CCN(Cc1ccccc1)Cc1c(F)cccc1F	16.8%	.	-1.4%	-1.8%	.	23.5%	.
O=C(Nc1ccc(NC(=O)C2CCCCC2)cn1)c1ccco1	3.3%	i	5.3%	-2.5%	9.8*	0.1%	.
CS(=O)(=O)c1ccc(Cn2c3c(c4cc(F)cc(F)c42)CCC[C@H]3CC(=O)O)cc1	-8.9%	.	.	3.7%	.	12.5%	.
O=C(CSc1nc2ccccc2c(=O)n1-c1ccc(Cl)cc1)c1ccco1	?	>57	13.3%	-0.9%	>76.9	25.1µM*	.
CCOc1ccc(N(C(C)C(=O)Nc2ccc(OC)cc2)S(C)(=O)=O)cc1 (centres undefined)	4.3%[11.4 µM]	.	12.9%[7.66 µM]	6.2%[9.17 µM]	.	-3.3%[11.4 µM]	-4.4[25.6 µM]
COCCNC(=O)C(c1ccccc1)N(Cc1cccs1)C(=O)Cn1nnc2ccccc21 (centres undefined)	12.6µM*	>57	12.4%	-1.2%	>76.9	29.7%	7.0
CC(C)(C)n1nnnc1C(c1cccs1)N(Cc1ccccc1)Cc1ccco1 (centres undefined)	?	>57	?	-3.8%	i	15.8µM*	.
COC(=O)C1=C(C)NC(C)=C(C(=O)OC)C1c1ccc(OC(=O)c2ccco2)cc1	20µM*	.	5.4%	-2.9%	.	8.9%	-8.8
COC(=O)CSc1nnc2n1C(C)(C)Cc1ccccc1-2	3.9%	>57	-10.3%	-0.1%	>76.9	11.2%	.
O=C(Oc1ccccc1)N1CCC[C@@]2(CCN(c3ccncc3)C2)C1	?	.	1.0%	8.1%	.	?	.
COc1ccc(S(=O)(=O)N(C)CC(=O)N2CCCCCC2)cc1OC	0.9%	>57	0.5%	-6.6%	>76.9	5.5%	-44.2[25.6 µM]
CCC(O)OC(O)CC (centres undefined)	?	.	.	.	.	-7.3%	.
O=C1C=C(NCc2ccccc2)C2(CCCCC2)O1	.	.	9.2%[7.66 µM]	0.0%[9.17 µM]	.	22.4%[11.4 µM]	16.9[25.6 µM]
COC(=O)[C@H](N)Cc1ccc(Cl)cc1	7.3%	.	-2.5%	1.9%	.	13.6%	.
COc1ccc(C(=O)N2CCC3(CC2)CN(c2ccncc2)C3)cc1	3.0%	.	-2.6%	-2.2%	.	12.0%	.
CCOc1ccc(-c2nc(C#N)c(N3CCN(C)CC3)o2)cc1	20.1%	?	7.1%	3.3%	?	12.2%	.
CCOc1ccc(NC(=O)C(C)SC(N)=O)cc1 (centres undefined)	-31.6%	.	4.3%	12.7%	.	-16.9%	-37.5[25.6 µM]
C[C@@H]1O[C@@H](n2cc(F)c(=O)[nH]c2=O)[C@H](O)[C@@H]1O	.	.	-0.9%	9.8%	.	15.9%	.
O=C(Nc1ccccc1)N1CCCC2(CCN(C(=O)c3cccc(F)c3)CC2)C1	25.1µM*	.	17.3%	4.6%	.	9.5%	.
